Data reported in PubChem BioAssay (NCI).
The panel holds about 79,000 compounds, 15% with a hit somewhere; the sample as a whole holds those more often. Values without a mark were called inactive. Active and inactive are the calls of the source. No stated cut-off is given here; in the data, active means growth inhibition above about 70%; inactive means the rest.

Assay: NCI Yeast Anticancer Drug Screen. Data for the wt1 strain (AID 149);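 further: 0% = growth of vehicle-treated wt1 cultures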
Conditions: S. cerevisiae wt1 strain (SPY 50644) growth inhibition, hits give high values
Experimental: Growth inhibition of yeast strains with defined genetic alterations is measured as a screen for potential anti-cancer activity. Selected strains with alterations in DNA damage repair or cell cycle control were exposed to compounds and growth inhibition was measured relative to vehicle treated controls. The strain used in this assay is wt1

Compound | growth inhibition (at 1.2 µM) | growth inhibition (at 3.7 µM) | growth inhibition (at 11.0 µM) | growth inhibition (at 33.0 µM) | growth inhibition (at 100.0 µM)
Cc1cccc(C(C)(C)C)c1NC(=O)C(C#N)C1=C(Cl)C(=O)c2ccccc2C1=O (stereo not given) | -10% | 10% | 21% | 98% (active) | 98% (active)
OC(/C=C/c1ccccc1)(Cc1cc(-c2ccccc2)n[nH]1)c1ccccc1 (stereo not given) | 9% | 5% | 7% | 8% | 9%
CC1=NOC(=O)/C1=C/c1ccc2c(c1)OCO2 | 5% | 0% | 2% | 6% | 13%
CC(=O)OCC(C)Cc1cc2c(cc1Br)OCO2 (stereo not given) | 1% | -5% | 6% | -2% | -13%
O=C1C=C(Cl)C(=O)C(c2ccc(Cl)cc2)=C1 | 1% | 5% | 21% | 97% (active) | 97% (active)
CC1(C)CC(=O)C(/C=N/c2nc(-c3ccccc3)cs2)=C(O)C1 | 2% | 2% | 6% | 22% | 54%
O=C(Nc1ccc(Cl)cc1)Nc1nnc2nc(C(C(=O)c3cccc([N+](=O)[O-])c3Cl)c3nc4nnc(NC(=O)Nc5ccc(Cl)cc5)n4[nH]c3=O)c(=O)[nH]n12 | 1% | 1% | 3% | -1% | 30%
O=C(NCCCl)Sc1ccc(Cl)cc1 | -3% | -3% | 0% | 21% | 80% (active)
